Laboratory results published in PubChem BioAssay.
Calls of active or inactive are those of the source. Unless noted, the rule behind the calls is not given here.

What was measured:
[1] = resazurin metabolic signal in HepG2 cells – cell-based, resazurin fluorescence, 24 h, PK04 Diversity Set, profiling panel (AID 1172); conditions: HepG2 viability, higher = more signal
[2] = budding yeast growth changes without added modifier – OD600, strain BY4716, 24 h, basal condition, primary screen (AID 1173); conditions: S. cerevisiae BY4716 growth, OD600, 24 h; higher = more signal, called active from +8 up or from −8 down
[3] = viability profiling in MM1S myeloma cells – cell-based, resazurin fluorescence, basal, 24 h, PK04 Diversity Set, profiling panel (AID 1174); conditions: higher = more signal, called active from +8 up or from −8 down;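 note: MM1S multiple myeloma cell line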
[4] = target: Dihydroorotate dehydrogenase (quinone), mitochondrial (Plasmodium falciparum (isolate 3D7)) (UniProt Q08210); test: inhibition of P. falciparum DHODH – biochemical, C-terminal His tag, absorbance 600 nm, primary screen (AID 1175); conditions: PfDHODH enzyme, DCIP absorbance 600 nm; higher = more signal, called active from +8 up or from −8 down;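 note: recombinant parasite enzyme with a five histidine tag at its C terminus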
[5] = inhibition of PAO1 biofilm formation – strain PAO1, LB-PBS medium, absorbance 600 nm, primary screen (AID 1176); conditions: P. aeruginosa PAO1 growth/biofilm, A600, 12 h; higher = more signal
[6] = growth modulation of vineyard yeast isolate – strain RM11-1a, OD600, basal, 24 h, primary screen (AID 1177);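 note: cultures grown under basal conditions with no added stressor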; conditions: S. cerevisiae RM11-1a growth, OD600, 24 h; higher = more signal, called active from +8 up or from −8 down
[7] = growth of efflux-deficient E. coli DRC39 – strain DRC39, OD650, 24 h, E. coli filamentation inducers, primary screen (AID 1178);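 note: growth measured as culture turbidity by optical density at 650 nm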; conditions: E. coli DRC39 acrAB, higher = more signal, called active from +8 up or from −8 down
[8] = growth of efflux-deficient E. coli DRC39 – strain DRC39, OD650, 48 h, E. coli filamentation inducers, primary screen (AID 1179);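 note: screen aims at cell division blockers that make cells filament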; conditions: E. coli DRC39 delta-acrAB growth, higher = more signal, called active from +8 up or from −8 down
[9] = viability profiling in RPMI8226 myeloma cells – cell-based, resazurin fluorescence, basal, 24 h, PK04 Diversity Set, profiling panel (AID 1180); conditions: higher = more signal;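 note: RPMI8826 multiple myeloma cell line at 5000 cells per well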
[10] = target: E3 ubiquitin-protein ligase XIAP (Homo sapiens) (UniProt P98170); test: small molecules binding XIAP protein – biophysical, small-molecule microarray, fluorescence 635 nm, primary screen (AID 1181); conditions: higher = more signal;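 note: score merges 667 nm emission and signal to noise over triplicate slides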
[11] = tested on: XIP peptide (Xip251-270) binding; test: XIP fragment 251-270 binding compounds – biochemical, small-molecule microarray, fluorescence 635/667 nm, 0.1 µg/mL protein, primary screen (AID 1182); conditions: fluorescent protein binding, 635 nm, higher = more signal, called active from +8 up or from −8 down
XIP peptide (Xip251-270) = test: compounds binding XIP fragment 251-270 – biochemical, small-molecule microarray, fluorescence 635/667 nm, 0.5 µg/mL protein, primary screen (AID 1183); conditions: fluorescence 635 nm, higher = more signal
[12] = blood-stage malaria parasite viability loss – strain 3D7, DAPI fluorescence, 100 nL, primary screen (AID 1184);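 note: parasites grown inside human red blood cells in medium with human serum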; conditions: P. falciparum 3D7 growth, 3 d, higher = more signal
[13] = target: Homeobox protein Hox-A13 (Mus musculus) (UniProt Q62424); test: disruptors of Hoxa13 oligonucleotide interaction – biochemical, fluorescence polarization, labeled oligonucleotide, primary screen (AID 1185); conditions: Hoxa13:DNA binding, 15 min, higher = more signal, called active from +8 up or from −8 down
Homeobox protein Hox-A13 (Mus musculus), sequence (Q62424 whole entry, looked up): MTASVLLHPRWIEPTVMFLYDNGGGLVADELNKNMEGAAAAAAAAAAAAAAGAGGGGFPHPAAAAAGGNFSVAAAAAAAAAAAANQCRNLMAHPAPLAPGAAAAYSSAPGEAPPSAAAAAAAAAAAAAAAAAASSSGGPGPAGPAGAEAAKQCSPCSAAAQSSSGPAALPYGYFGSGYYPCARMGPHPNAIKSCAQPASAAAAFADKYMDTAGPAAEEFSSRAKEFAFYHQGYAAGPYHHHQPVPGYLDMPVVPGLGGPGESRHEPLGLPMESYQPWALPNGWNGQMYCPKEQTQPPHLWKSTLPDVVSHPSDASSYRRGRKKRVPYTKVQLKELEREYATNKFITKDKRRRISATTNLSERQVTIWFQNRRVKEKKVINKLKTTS

Dihydroorotate dehydrogenase (quinone), mitochondrial (Plasmodium falciparum (isolate 3D7)), sequence (Q08210 whole entry, looked up): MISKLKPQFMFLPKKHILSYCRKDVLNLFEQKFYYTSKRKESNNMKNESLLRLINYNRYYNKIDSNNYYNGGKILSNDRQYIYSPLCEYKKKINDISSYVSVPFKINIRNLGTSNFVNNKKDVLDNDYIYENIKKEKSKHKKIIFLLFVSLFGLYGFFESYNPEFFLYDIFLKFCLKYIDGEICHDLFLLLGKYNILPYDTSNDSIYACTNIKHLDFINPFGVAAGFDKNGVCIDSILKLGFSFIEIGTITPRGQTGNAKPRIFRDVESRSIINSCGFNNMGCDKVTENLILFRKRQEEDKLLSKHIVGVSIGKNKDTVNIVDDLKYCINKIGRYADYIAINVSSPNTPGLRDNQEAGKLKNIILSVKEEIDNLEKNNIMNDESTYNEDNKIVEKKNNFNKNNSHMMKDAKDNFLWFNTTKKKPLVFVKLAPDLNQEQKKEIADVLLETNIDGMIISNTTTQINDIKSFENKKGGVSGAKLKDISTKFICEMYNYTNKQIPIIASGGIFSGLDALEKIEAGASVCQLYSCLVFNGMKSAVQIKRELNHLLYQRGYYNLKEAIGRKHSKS
E3 ubiquitin-protein ligase XIAP (Homo sapiens), sequence (P98170 whole entry, looked up, the tested form may be a part): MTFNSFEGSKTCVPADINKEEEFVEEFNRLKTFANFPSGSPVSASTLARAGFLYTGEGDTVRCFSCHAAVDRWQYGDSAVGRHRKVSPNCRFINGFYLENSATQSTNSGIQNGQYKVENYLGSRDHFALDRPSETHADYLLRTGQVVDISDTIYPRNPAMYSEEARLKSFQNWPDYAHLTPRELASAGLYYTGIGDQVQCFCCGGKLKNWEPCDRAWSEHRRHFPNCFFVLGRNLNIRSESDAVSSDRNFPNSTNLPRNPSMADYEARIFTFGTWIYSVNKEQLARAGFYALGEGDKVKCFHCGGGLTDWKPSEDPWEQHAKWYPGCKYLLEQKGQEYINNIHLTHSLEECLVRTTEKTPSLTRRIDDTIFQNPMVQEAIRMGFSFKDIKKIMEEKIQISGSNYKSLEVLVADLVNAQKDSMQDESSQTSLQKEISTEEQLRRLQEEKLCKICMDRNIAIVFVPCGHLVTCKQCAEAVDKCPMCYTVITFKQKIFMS

SMILES | z-score [1] | z-score [2] | z-score [3] | composite z-score [4] | z-score [5] | z-score [6] | z-score [7] | z-score [8] | z-score [9] | composite z-score [10] | composite z-score [11] | composite z-score (XIP peptide (Xip251-270)) | z-score [12] | z-score [13]
CC1(C)OCC(C(O)C2=CCCCC2=O)CO1 (centres undefined) | -0.786 | -0.124 (inactive) | 0.665 (inactive) | 0.523 (inactive) | 1.49 (inactive) | 0.205 (inactive) | -0.85 (inactive) | -2.63 (inactive) | 0.297 | -0.294 | 0.563 (inactive) | 0.446 | -0.831 | -2.61 (inactive)
COc1ccc(O[C@H]2C=C[C@@H](c3ccccc3)O[C@@H]2COC(=O)CCC(C)=NO[C@@H](C)c2cc(-c3c(C)cc(C)cc3C)no2)cc1 | 0.716 | 1.04 (inactive) | 0.622 (inactive) | 0.188 (inactive) | -0.421 (inactive) | 0.108 (inactive) | 0.291 (inactive) | -0.893 (inactive) | 1.14 | -0.151 | -0.491 (inactive) | -0.782 | -0.739 | -0.508 (inactive)
CC(=O)OC[C@H]1O[C@H](CCON=C(C)CCN2CCc3nc(-c4ccccc4)c(-c4ccccc4)cc3C2)C=C[C@@H]1OC(C)=O | 0.0962 | -0.0567 (inactive) | -0.91 (inactive) | -0.439 (inactive) | 0.441 (inactive) | -0.64 (inactive) | 0.304 (inactive) | -0.545 (inactive) | 0.28 | 0.275 | 0.583 (inactive) | -0.0332 | -0.697 | -4.36 (inactive)
C=CC[C@@H]1C=C[C@H](ON=C[C@@H](OC)[C@H](C)C=CCC(=O)OC)[C@@H](CO)O1 | -0.266 | -0.54 (inactive) | -0.709 (inactive) | 0.217 (inactive) | -0.537 (inactive) | 1.17 (inactive) | 0.456 (inactive) | 0.732 (inactive) | -0.707 | 0.32 | -0.0604 (inactive) | 0.168 | 0.167 | -0.413 (inactive)
COc1ccc(O[C@H]2C=C[C@@H](c3ccccc3)O[C@@H]2COC(=O)CCC(C)=NOCC[C@@H]2C=C[C@H](OC(C)=O)[C@@H](COC(C)=O)O2)cc1 | 0.453 | 1.51 (inactive) | 0.595 (inactive) | -0.64 (inactive) | -0.455 (inactive) | 0.893 (inactive) | 0.265 (inactive) | -0.0862 (inactive) | 0.485 | 0.388 | 0.543 (inactive) | 0.0553 | -0.703 | -4.08 (inactive)
CCOC(=O)[C@H](Cc1ccccc1)NC(=O)CCC1CC(OC(=O)NCc2ccc3c(c2)OCO3)CC2(CCCC(COC(=O)NCc3cccc(C(F)(F)F)c3)O2)O1 (some centres undefined) | -0.302 | -1.17 (inactive) | 1.12 (inactive) | -2.76 (inactive) | -0.813 (inactive) | 0.234 (inactive) | -1.21 (inactive) | -0.793 (inactive) | 0.352 | 0.309 | 0.19 (inactive) | 0.109 | -2.01 | -0.531 (inactive)
O=C1C2=CC[C@H]3C(=O)N(Cc4ccc5c(c4)OCO5)C(=O)[C@H]3[C@H]2[C@H](O)[C@@H]2O[C@H]12 | -0.522 | -0.105 (inactive) | -0.677 (inactive) | -0.907 (inactive) | 0.0578 (inactive) | -0.491 (inactive) | 0.166 (inactive) | 0.0632 (inactive) | -1.49 | -0.381 | 0.225 (inactive) | 0.0823 | 1.68 | -0.229 (inactive)
C[C@H]1CC[C@@H](C(=O)O)N[C@@H]1c1ccc(C#CCN(C)C)cc1 | 0.378 | -1.07 (inactive) | 0.584 (inactive) | 0.666 (inactive) | -0.458 (inactive) | -0.191 (inactive) | 0.554 (inactive) | 0.15 (inactive) | 0.22 | 0.256 | 0.908 (inactive) | 0.512 | -0.0492 | -1.16 (inactive)
COC(=O)C1=C(C)[C@@H](O)[C@@H](C)[C@H](c2c(OC)c(OC)c(C)c(OC)c2OC)O1 | -0.359 | -0.195 (inactive) | -0.46 (inactive) | -0.218 (inactive) | 0.368 (inactive) | 0.0467 (inactive) | 0.0595 (inactive) | -0.0569 (inactive) | -0.529 | 0.0101 | -0.252 (inactive) | 0.562 | -0.717 | -0.388 (inactive)
COC(=O)[C@@H]1CCCN1C(=O)[C@@H](C)CO | -0.337 | -1.06 (inactive) | -0.379 (inactive) | -2.93 (inactive) | 0.0372 (inactive) | -0.213 (inactive) | -1.47 (inactive) | -2.18 (inactive) | -0.376 | -0.0415 | 0.446 (inactive) | 0.0063 | -1.35 | 1.64 (inactive)
CC(=O)OC[C@H]1O[C@H](CCON=C[C@@H](C)[C@H](OCc2ccccc2)C(C)C)C=C[C@@H]1OC(C)=O | -0.374 | 0.604 (inactive) | -0.81 (inactive) | -0.64 (inactive) | 0.0039 (inactive) | -0.399 (inactive) | -0.983 (inactive) | -2.1 (inactive) | -0.429 | -0.215 | 0.72 (inactive) | 0.165 | -0.219 | -4.91 (inactive)
